Screening data: PubChem, National Center for Advancing Translational Sciences (NCATS)
G9a inh = G9a (human) methyltransferase inhibition. G9a H3K9 monomethylation, AlphaScreen, 2 h. Potency, µM (highest dose often 102 µM), for the others: top-dose activity, negative = inhibition, actives largely listed as inhibitors. AID 504332. 350,000 compounds, 8.8% hits. Q96KQ7; also: potency is read from the fitted curve at half-maximal effect; nearly all actives have a fitted effect of over 75% in size
Target sequence (Q96KQ7 913-1193 limits assumed): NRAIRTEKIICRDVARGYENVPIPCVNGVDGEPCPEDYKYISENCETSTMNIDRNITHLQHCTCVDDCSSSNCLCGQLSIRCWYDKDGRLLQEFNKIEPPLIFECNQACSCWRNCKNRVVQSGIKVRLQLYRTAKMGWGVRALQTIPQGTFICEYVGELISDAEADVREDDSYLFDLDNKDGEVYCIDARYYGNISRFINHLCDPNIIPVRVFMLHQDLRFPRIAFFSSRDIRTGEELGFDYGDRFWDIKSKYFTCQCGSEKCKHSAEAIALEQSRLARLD
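Compounds were preincubated with 20 nM G9a for 15 min, after which biotinylated H3K9 peptide (500 nM) and SAM (20 uM) started a 2 h room-temperature reaction. Monomethylated product was quantified by antibody-based AlphaScreen chemiluminescence.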
VDR inhibitor = vitamin D3 receptor (human) inhibition | 400,000 compounds, 0.93% hits | VDR-SRC2-3 peptide fluorescence polarization, 2 h | P11473 | Potency, µM, inactives show max response, negative = inhibition, most hits filed as inhibitors; also: potency is read from the fitted curve at half-maximal effect
Target sequence (P11473 whole entry, looked up): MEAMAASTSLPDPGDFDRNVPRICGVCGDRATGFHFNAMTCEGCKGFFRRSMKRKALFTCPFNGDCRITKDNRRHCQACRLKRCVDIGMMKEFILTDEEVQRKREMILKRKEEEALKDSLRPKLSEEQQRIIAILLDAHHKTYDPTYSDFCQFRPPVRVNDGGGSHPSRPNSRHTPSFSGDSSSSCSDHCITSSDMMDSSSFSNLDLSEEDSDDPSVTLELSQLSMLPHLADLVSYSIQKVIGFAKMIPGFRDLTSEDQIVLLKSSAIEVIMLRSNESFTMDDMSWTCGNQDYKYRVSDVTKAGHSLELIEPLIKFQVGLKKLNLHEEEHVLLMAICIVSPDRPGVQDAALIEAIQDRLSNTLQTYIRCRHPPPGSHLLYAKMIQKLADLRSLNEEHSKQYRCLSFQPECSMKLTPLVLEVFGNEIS
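After 23 nl compound addition and a short centrifugation, plates sat for 2 hours at ambient temperature; polarization of fluorescence then indicated loss of VDR binding to peptide SRC2-3.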
CCT chaperon mod = changes cytosolic chaperonin activity | activity change, % (test concentration not listed), hits read low | purified chaperonin ATPase assay, HTRF ADP detection, 30 min | 360,000 compounds, 0.3% hits; in the data active = activity change below about -30%
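Nucleotide hydrolysis assay: TRiC at 20–40 nM final (set by batch activity) with 10 uM ATP, 30 min at 37 °C, in presence of 76 uM compound. Detection by competitive ADP HTRF, 30 min ambient.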
MmCpn inh = inhibitors of Methanococcus maripaludis chaperonin TRiC (MmCpn); purified Mm-Cpn ATPase, ADP Transcreener TR-FRET; Potency, µM (top dose mostly 76.9 µM), for the others: at the top dose activity, negative = inhibition, usual class: inhibitors; 330,000 compounds, 0.031% hits; AID 504842; also: potency is read from the fitted curve at half-maximal effect; nearly all actives have a fitted effect of over 80% in size
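Purified archaeal Mm-CPN (25nM final) preincubated 10 min at 37degC with compound, then 10uM ATP for 30 min at 37degC; ADP measured by HTRF Transcreener TR-FRET; buffer 30 mM TRIS pH 7.4, 100mM KCl, 5mM MgCl2, 1mM DTT.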
PLK1 PBD block = PLK1 (human) polo-box domain binding inhibition; P53350; Plk1 PBD binding of FITC phosphopeptide, fluorescence polarization; Potency, µM, without a hit: max response, negative = inhibition, usual class: inhibitors; 360,000 compounds, 2.8% hits; AID 720504; also: potency is read from the fitted curve at half-maximal effect; series mostly up to about 57 µM; nearly all actives have a fitted effect of over 65% in size
Sfp PPTase inh = blocks B. subtilis Sfp PPTase activity. Potency, µM, inactives show largest response in the series, negative = inhibition, most hits filed as inhibitors. Biochemical Sfp PPTase activity, qHTS. 310,000 compounds, 3.5% hits;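 also: the enzyme is Sfp with the accession as filed and its product quenches rhodamine fluorescence; potency is read from the fitted curve at half-maximal effect; 0% = enzyme reaction without inhibitor and -100% = no enzyme wells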
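Fluorescence-quenching assay: 15 nM Sfp-PPTase preincubated 15 min at room temperature with compound, then 5 uM rhodamine-CoA and 12.5 uM BHQ-2-labelled YbbR peptide added. Fluorescence (ex 525/em 598 nm) read at start and after 30 min; difference gives rate.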
An asterisk follows results filed as active; ? = inconclusive; / = no result given; [ ] = another dose, or the depositor's remark. Only some compounds are listed: those with a hit (about 10% of all), similar ones and a draw of the others. Unless noted, calls follow the shape of the dose curve; as a rule, active = well fitted curve in the direction sought with a large enough effect; inconclusive = small, poorly fitted or top-dose-only effect, or another doubt; inactive = no such curve, though single readings can be large; an effect the other way counts as inactive or inconclusive. Unless noted, % is scaled to controls: 0 for no effect and ±100 for the full control effect.

SMILES | G9a inh | VDR inhibitor | CCT chaperon mod | MmCpn inh | PLK1 PBD block | Sfp PPTase inh
O=C(NC1CCCCC1)c1ccc2c(c1)N(Cc1cccc(Cl)c1)C(=O)c1ccccc1S2=O (stereo not given) | -6%[59 µM] | 14% | / | / | / | /
COc1ccc(CN2CCNC(=O)C2CC(=O)NCCc2cnccn2)cc1C (stereo not given) | 79µM* | -8% | -1 | 2% | -3% | 8%
COc1ccc(CNCC(=O)Nc2sccc2C#N)cc1 | 28µM* | 9% | 2 | -2% | -12% | ?
Cc1ccc(/C=C/C(=O)NCc2ccco2)o1 | 20µM* | / | / | -4% | / | 32µM*
Cc1nc2ccccc2n1Cc1ccc(Br)cc1 | / | -12% | -1 | / | -4% | /
COc1ccccc1Nc1ncc2c(n1)CCN(CC(C)C)C2 | 7%[59 µM] | 8% | / | / | / | /
C(=N\Nc1nc(-c2ccccc2)cs1)/c1ccco1 | 13µM* | -13% | -23 | 1% | -16% | ?
CCCCn1c(-c2csc3c2CCCC3)n[nH]c1=S | ? | 1% | 1 | 0% | -11% | 0%
Cc1nc(NS(=O)(=O)c2ccccc2)sc1C(=O)NNS(=O)(=O)c1ccccc1 | 50µM* | 2% | 1 | 1% | -19% | -18%
COc1cccc2c1[C@@H]1CN(CCCCn3c(=O)[nH]c4c(sc5ncc(-c6ccccc6)nc54)c3=O)C[C@@H]1CO2 | 13µM* | 3% | 1 | -5% | -7% | /
CNC(=O)[C@H](Cc1c[nH]c2ccccc12)NC(=O)[C@@H](CC(=O)NO)CC(C)C | -1%[12.7 µM] | ? | / | / | / | 10%
COc1cc(OC)cc(C(=O)Nc2ccc3c(c2)N(C2CCCC2)C(=O)c2ccccc2S3)c1 | 0%[59 µM] | 5% | / | / | / | /
Cc1cc(Sc2nc(N)ncc2[N+](=O)[O-])ncn1 | 32µM* | -18% | -2 | 0% | ? | 22µM*
Cc1cccn2c(=O)c3cc(C(=O)NC4CCCC4)c(=N)n(Cc4ccc(F)cc4)c3nc12 | -1% | -11% | 3 | 1% | 4% | ?
O=Cc1ccc(OC2C=CC(c3ccccc3)OC2CO)cc1 (stereo not given) | / | / | / | / | / | 8%
Cc1cc(-c2nnc(-c3ccccc3)c(-c3ccccc3)n2)c(C)o1 | 16µM* | ? | 1 | -3% | -21% | 14µM*
O=C(/C=C/c1ccco1)Nc1cccnc1 | / | 5% | -25 | -4% | -10% | 25µM*
Cc1ccc(-c2nnc(-c3cccc(NC(=O)c4cccs4)c3)o2)cc1 | 54%[59 µM] | 16% | -44* | 1% | -6% | -1%
Cc1cc(C)c(NC(=O)CN2C(=O)CCSc3ccc(S(=O)(=O)N4CCCC4)cc32)c(C)c1 | -2%[59 µM] | 9% | / | / | / | /
O=C1CCCc2nc(N3CCN(c4ccccc4)CC3)ncc21 | 29% | -4% | 1 | 0% | 30µM* | 7%
CCCCC(=O)NC(c1ccc(N(C)C)cc1)c1ccc2cccnc2c1O (stereo not given) | 40µM* | -27% | -2 | 0% | 27µM* | 11%
Cc1ccc(S(=O)(=O)CCC(=O)Nc2sccc2C#N)cc1 | 25µM* | -12% | 2 | 3% | -11% | /
CCc1ccc(NC(=O)Cn2ncc3c(C)n(Cc4cccc(Cl)c4)c(C)c3c2=O)cc1 | -5%[59 µM] | 1% | / | / | / | /
CCOCC(=O)Nc1nnc(Cc2ccc(OC)c(OC)c2)s1 | 16µM* | -21% | 0 | -3% | 27µM* | -3%
COc1ccc2nc(-n3c(O)c(C4=c5ccccc5=NC4=O)[nH]c3=S)sc2c1 | ? | -22% | -4 | 0% | ? | 50µM*
SMILES | G9a inh | VDR inhibitor | CCT chaperon mod | MmCpn inh | PLK1 PBD block | Sfp PPTase inh
COc1ccc(C(=O)/C=C/c2ccc(C)cc2)c(OC(=O)c2ccc([N+](=O)[O-])cc2)c1 | ? | -10% | -2 | 2% | -2% | -1%
CN(C)C(=O)c1ccc2c(c1)N(CC(=O)NCc1ccc(F)cc1)C(=O)C1CCCCN21 (stereo not given) | 3%[59 µM] | 8% | / | / | / | /
Cc1noc(C)c1CSCC(=O)Nc1cc(Cl)ccc1N1CCCCC1 | 7% | -13% | -27 | 0% | -1% | /
COc1ccc(N2CCN(C(=O)CN3C(=O)COc4ccc(S(=O)(=O)N5CCC(C)CC5)cc43)CC2)cc1 | ? | 12% | / | / | / | /
Cc1ccc(-n2c(C)cc(/C([O-])=C(/C(=S)Nc3ccc(F)c(Cl)c3)[n+]3ccccc3)c2C)cc1 | ? | 18% | -1 | -3% | -11% | 56µM*
COc1ccc(S(=O)(=O)NCC(c2ccco2)N2CCN(c3ccc(F)cc3)CC2)cc1 (stereo not given) | ? | 3% | / | / | / | /
Cc1ccc(-c2cc(C(=O)NN3CCOCC3)c3cc(Br)ccc3n2)o1 | ? | -22% | -4 | -7% | -10% | 25µM*
CCC(C)(C)C1CCc2c(sc(NC(=O)c3ccccc3C(=O)O)c2C#N)C1 (stereo not given) | ? | -25% | 0 | 0% | 27µM* | 1%
COc1ccccc1NC(=O)CSC(N)=O | 35µM* | 22µM* | -1 | 1% | -24% | 45µM*
O=C(O)COc1c(F)c(F)c(C(F)(F)F)c(F)c1F | ? | -9% | -3 | 1% | 2% | 1%
CC(=O)c1sc(NCc2ccc(C)cc2)nc1C | 56µM* | 24% | 0 | 1% | -23% | 1%
C=C1C[C@@]23C[C@]1(O)CC[C@@H]2[C@]12C=C[C@@H](O)[C@](C)(C(=O)O1)[C@H]2[C@H]3C(=O)O | 8%[21.5 µM] | 5% | / | / | / | -2%
Cc1ccc(N=Cc2ccc(O)cc2O)cc1F | 10µM* | -4% | 1 | -2% | -6% | -28%
COc1ccccc1C1C=C(c2ccc(Cl)cc2)Nc2nc(NS(C)(=O)=O)nn21 (stereo not given) | 50µM* | / | / | -5% | / | 14%
C=C1CCN(C(Cc2ccccc2)C(=O)NC2CCN(Cc3ccccc3)CC2)S(=O)(=O)c2ccccc21 (stereo not given) | / | -21% | / | / | / | -12%
Cc1cc(C)n(C)c(=O)c1C#N | -10% | 23% | -1 | -1% | -7% | 10%
CCc1ccccc1NC(=O)[C@@H](c1ccccc1)N1Cc2ccccc2C1=O | 8%[59 µM] | -18% | / | / | / | /
CCc1ccc(CN/C=C/C(=O)c2ccc(Br)cc2)cc1 | 81% | -12% | 2 | -4% | 24µM* | 5%
CCOc1ccc(CC(=O)Nc2nnc3n2CCS3)cc1 | 29%[59 µM] | -2% | / | / | / | /
COc1ccc(C2=C(N3CCN(c4cc(Cl)ccc4C)CC3)c3ccccc3C2=O)cc1 | 3.5µM* | 17% | / | / | / | /
Cc1cccc(NS(=O)(=O)c2ccc3c(c2)n(C)c(=O)n3C)c1C | -1%[59 µM] | 18% | / | / | / | /
